# According to article PMC9838217, “Structure of SALL4 zinc finger domain reveals link between AT-rich DNA binding and Okihiro syndrome”:
# Numbering of substitutions follows the chain as printed.
# Legend:
# Assay in all cases: HT-SELEX; high values mean tight binding
# Settings in all cases: protein: recombinant; vector His6-GST; dsDNA, one strand shown
# SALL4 ZFC4 WT (HT-SELEX) = target: T1, SALL4 ZFC4 WT (HT-SELEX) (Mus musculus, UniProt Q8BX22 870-940)
# T1 sequence: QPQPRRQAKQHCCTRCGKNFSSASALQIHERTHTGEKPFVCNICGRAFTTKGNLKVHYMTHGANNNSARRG
# How it was run: (§1)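 Each canonical k-mer's binding signal is its read fraction expressed as fold change over the initial random library. Reads came from MiSeq sequencing, scanned for 6-mers, after up to 6 triplicate cycles in which purified recombinant mouse SALL4 zinc finger cluster 4 (residues 870–940, 1 µg) bound library DNA (1.5 µg first cycle, 200 ng later) in 100 µl of 10 mM Tris–HCl pH 7.5, 50 mM NaCl, poly(dI-dC), DTT for 10 min at room temperature. Complexes were then Ni2+ bead-captured, washed, PCR-amplified and reselected.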
# [1] = target: T2, SALL4 ZFC4 R900W (HT-SELEX) (Mus musculus, UniProt Q8BX22 870-940, R900W)
# T2 sequence: T1 sequence with R31W
# How it was run: as §1
# [2] = target: T3, SALL4 ZFC4 G921D (HT-SELEX) (Mus musculus, UniProt Q8BX22 870-940, G921D)
# T3 sequence: T1 sequence with G52D
# How it was run: as §1
Sequence,binding signal (SALL4 ZFC4 WT (HT-SELEX)) [fold-change vs cycle 0],binding signal [1] [fold-change vs cycle 0],binding signal [2] [fold-change vs cycle 0]
ACATCT,1.34 ± 0.0364,1.46 ± 0.0394,1.4 ± 0.0574
TGAGCA,0.639 ± 0.0443,0.737 ± 0.0106,0.843 ± 0.0202
AACAGG,0.801 ± 0.0521,0.937 ± 0.0272,0.942 ± 0.0148
ACCTCA,0.854 ± 0.0441,0.976 ± 0.0441,1.04 ± 0.0599
CTTGGA,0.806 ± 0.0506,0.948 ± 0.0291,0.984 ± 0.0463
CTGGAA,0.772 ± 0.02,0.891 ± 0.0485,0.926 ± 0.0429
AGTGGA,0.862 ± 0.03,0.954 ± 0.0352,0.964 ± 0.0435
CGTATC,0.723 ± 0.0291,0.818 ± 0.0282,0.89 ± 0.0234
TGATAA,2.35 ± 0.175,2.08 ± 0.2,1.87 ± 0.208
TATGCA,1.19 ± 0.0704,1.16 ± 0.0312,1.15 ± 0.0173
GACTCC,0.5 ± 0.00838,0.594 ± 0.00754,0.705 ± 0.0401
GTGACA,0.691 ± 0.0164,0.813 ± 0.0124,0.852 ± 0.0256
AGTTCG,0.647 ± 0.0383,0.741 ± 0.0101,0.828 ± 0.0183
ACATGA,1.38 ± 0.0574,1.49 ± 0.0283,1.4 ± 0.088
AATTCT,2.05 ± 0.0669,1.99 ± 0.104,1.8 ± 0.162
ATACGC,0.486 ± 0.0113,0.531 ± 0.0184,0.66 ± 0.0195
TAGCTA,1.22 ± 0.05,1.3 ± 0.064,1.29 ± 0.0827
ACGGAA,0.706 ± 0.0319,0.803 ± 0.0284,0.868 ± 0.0441
CGTCAC,0.375 ± 0.0256,0.436 ± 0.013,0.545 ± 0.0521
CAGAAA,1.12 ± 0.0595,1.18 ± 0.0406,1.15 ± 0.0688
GTGGGA,0.413 ± 0.0385,0.478 ± 0.0252,0.567 ± 0.0443
CACATG,0.752 ± 0.0217,0.8671 ± 0.00649,0.925 ± 0.0436
ACAGTA,1.35 ± 0.0516,1.47 ± 0.111,1.37 ± 0.127
CATTGA,1.25 ± 0.0236,1.39 ± 0.0271,1.35 ± 0.0347
CATACG,0.727 ± 0.0223,0.792 ± 0.0487,0.858 ± 0.0517
ACCAAG,0.816 ± 0.0198,0.935 ± 0.0459,0.983 ± 0.0112
AGTTTG,1.14 ± 0.0447,1.23 ± 0.039,1.22 ± 0.0352
CTCGAG,0.462 ± 0.0432,0.548 ± 0.0598,0.638 ± 0.046
CATTAA,2.01 ± 0.0894,1.95 ± 0.11,1.74 ± 0.165
CCTCCC,0.317 ± 0.0293,0.372 ± 0.0347,0.467 ± 0.0525
